Assay results reported in the supplement of paper PMC10849652.
About 8,800 targets were measured; listed, in parts, are those with a hit and a random draw of the rest. About 0.5% of all pairs of compound and target were hits. Unmarked numbers belong to inactive results.

Columns and labels:
Assay in all cases: log2 fold change, soluble protein after heating vs DMSO (PISA); higher = thermal stabilisation; K562 lysate, 10 uM; active = over 0.2 and 3.5 SD of the protein, either way, in both replicates (recomputed)
[1] = compound: C1=CC=C(C=C1)[C@H](COC2=CC3=C(C=C2)NC(=O)N3)NC(=O)C4=CC=CN(C4=O)CC5=CC(=C(C=C5)F)F
Summary of the method: (§1)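 Soluble protein was defined as the supernatant remaining after 21,000xg for 90 min, following pooling of heated aliquots and adjustment to 0.5% NP-40 at 4°C. Before that, crude K562 extract at 1 mg/mL protein in PBS pH 7.4 with 1 mM MgCl2 was treated with 10 μM compound for 30 min and heated for 3 min across 48°C-58°C. Quantification used TMTpro 16plex LC-MS/MS with channel sums equalised, and values are log-two fold changes in thermal stability relative to solvent controls from duplicates.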

[2] = compound: CC1=C(SC2=C1C(=N[C@H](C3=NN=C(N32)C)CC(=O)N)C4=CC=C(C=C4)Cl)C
Summary of the method: as §1

[3] = compound: Cc1sc2c(c1C)C(c1ccc(Cl)cc1)=N[C@@H](CC(=O)OC(C)(C)C)c1nnc(C)n1-2
Summary of the method: as §1

[4] = compound: CC1=C2C(=CC=C1)N=C(N(C2=O)C3=CC=CC=C3C)CN4C=NC5=C(N=CN=C54)N
Summary of the method: as §1

[5] = compound: c1ccc([C@@H]2C[C@H]2NC2CCNCC2)cc1
Summary of the method: as §1

UniProt Q9BTU6, sequence (Q9BTU6 whole entry, looked up): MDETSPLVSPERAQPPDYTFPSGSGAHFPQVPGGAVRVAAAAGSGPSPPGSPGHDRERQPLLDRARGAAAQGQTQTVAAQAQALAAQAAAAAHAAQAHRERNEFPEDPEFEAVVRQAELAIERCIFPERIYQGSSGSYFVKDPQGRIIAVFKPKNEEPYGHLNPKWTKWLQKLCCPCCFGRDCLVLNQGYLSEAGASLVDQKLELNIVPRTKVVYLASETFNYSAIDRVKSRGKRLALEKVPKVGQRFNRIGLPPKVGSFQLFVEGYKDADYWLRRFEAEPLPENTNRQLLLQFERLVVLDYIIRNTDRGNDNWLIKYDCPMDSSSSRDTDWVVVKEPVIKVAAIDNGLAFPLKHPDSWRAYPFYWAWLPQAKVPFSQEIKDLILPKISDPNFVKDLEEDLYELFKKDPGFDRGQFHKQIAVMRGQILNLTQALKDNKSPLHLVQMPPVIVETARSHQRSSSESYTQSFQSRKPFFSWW
UniProt A8CG34, sequence (A8CG34 whole entry, looked up): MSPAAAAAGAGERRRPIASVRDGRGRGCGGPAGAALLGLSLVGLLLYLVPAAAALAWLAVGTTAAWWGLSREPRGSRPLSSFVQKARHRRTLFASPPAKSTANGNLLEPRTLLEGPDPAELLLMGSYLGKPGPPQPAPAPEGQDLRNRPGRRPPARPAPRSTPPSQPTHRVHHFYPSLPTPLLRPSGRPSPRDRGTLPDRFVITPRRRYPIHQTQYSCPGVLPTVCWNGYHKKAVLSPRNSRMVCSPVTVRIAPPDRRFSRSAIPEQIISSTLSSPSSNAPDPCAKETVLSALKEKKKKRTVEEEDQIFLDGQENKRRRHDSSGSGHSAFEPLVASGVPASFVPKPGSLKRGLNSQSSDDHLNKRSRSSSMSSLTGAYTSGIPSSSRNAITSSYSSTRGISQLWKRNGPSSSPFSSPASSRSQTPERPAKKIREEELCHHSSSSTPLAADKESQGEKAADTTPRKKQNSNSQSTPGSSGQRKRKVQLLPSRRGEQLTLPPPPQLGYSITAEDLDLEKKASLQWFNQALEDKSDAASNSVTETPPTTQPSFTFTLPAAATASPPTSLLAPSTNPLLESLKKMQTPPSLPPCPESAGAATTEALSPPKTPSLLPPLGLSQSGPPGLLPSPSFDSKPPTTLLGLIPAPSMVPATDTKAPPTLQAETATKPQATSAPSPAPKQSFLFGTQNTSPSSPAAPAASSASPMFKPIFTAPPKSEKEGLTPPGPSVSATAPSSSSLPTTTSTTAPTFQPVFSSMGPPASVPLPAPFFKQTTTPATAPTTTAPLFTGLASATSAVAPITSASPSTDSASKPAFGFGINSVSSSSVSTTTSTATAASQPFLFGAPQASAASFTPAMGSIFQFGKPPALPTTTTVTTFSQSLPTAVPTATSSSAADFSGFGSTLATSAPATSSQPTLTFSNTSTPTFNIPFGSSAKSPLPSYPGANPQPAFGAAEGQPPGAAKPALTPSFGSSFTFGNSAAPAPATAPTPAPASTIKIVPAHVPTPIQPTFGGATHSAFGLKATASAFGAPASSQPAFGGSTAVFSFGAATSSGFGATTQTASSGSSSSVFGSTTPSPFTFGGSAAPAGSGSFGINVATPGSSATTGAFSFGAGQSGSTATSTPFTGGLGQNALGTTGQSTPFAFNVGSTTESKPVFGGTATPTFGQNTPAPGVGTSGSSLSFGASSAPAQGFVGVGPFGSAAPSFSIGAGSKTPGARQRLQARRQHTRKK
UniProt Q9UBF8, sequence (Q9UBF8 whole entry, looked up): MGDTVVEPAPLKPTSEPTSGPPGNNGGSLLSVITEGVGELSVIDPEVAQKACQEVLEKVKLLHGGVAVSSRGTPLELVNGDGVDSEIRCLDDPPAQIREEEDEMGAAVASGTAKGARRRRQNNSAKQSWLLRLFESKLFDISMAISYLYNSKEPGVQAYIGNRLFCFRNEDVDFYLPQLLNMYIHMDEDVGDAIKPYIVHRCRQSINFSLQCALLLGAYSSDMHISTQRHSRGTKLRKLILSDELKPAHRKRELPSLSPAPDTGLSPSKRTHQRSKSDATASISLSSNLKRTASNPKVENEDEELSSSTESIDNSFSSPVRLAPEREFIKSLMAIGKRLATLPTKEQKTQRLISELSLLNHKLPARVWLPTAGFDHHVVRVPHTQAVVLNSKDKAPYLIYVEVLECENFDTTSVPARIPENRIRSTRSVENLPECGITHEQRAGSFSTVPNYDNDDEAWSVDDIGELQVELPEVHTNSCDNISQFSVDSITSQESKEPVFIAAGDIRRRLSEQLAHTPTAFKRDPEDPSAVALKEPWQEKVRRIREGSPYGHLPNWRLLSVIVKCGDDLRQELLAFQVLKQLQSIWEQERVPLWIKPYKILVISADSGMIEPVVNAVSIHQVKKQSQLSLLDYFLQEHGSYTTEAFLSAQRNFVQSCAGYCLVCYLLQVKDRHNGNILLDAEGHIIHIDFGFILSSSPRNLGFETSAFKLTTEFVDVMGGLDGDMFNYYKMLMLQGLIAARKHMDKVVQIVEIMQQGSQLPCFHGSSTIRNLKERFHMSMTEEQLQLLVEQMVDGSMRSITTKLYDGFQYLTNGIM
UniProt O15530, sequence (O15530 whole entry, looked up): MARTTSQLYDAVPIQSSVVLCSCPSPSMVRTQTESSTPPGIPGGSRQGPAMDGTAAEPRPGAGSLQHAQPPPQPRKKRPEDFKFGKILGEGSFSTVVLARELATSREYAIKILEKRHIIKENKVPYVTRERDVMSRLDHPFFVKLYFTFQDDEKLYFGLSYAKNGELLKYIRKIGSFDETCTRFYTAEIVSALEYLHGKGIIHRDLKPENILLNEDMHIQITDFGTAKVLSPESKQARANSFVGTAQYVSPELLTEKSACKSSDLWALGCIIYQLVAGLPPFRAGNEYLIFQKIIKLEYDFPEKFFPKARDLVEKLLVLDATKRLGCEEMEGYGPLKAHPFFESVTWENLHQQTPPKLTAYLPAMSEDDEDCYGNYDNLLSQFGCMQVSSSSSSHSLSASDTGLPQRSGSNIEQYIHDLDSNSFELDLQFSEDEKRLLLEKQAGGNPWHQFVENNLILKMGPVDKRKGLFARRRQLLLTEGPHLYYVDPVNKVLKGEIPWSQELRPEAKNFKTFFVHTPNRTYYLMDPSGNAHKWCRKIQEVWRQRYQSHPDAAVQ
UniProt Q9Y4D7, sequence (Q9Y4D7 whole entry, looked up): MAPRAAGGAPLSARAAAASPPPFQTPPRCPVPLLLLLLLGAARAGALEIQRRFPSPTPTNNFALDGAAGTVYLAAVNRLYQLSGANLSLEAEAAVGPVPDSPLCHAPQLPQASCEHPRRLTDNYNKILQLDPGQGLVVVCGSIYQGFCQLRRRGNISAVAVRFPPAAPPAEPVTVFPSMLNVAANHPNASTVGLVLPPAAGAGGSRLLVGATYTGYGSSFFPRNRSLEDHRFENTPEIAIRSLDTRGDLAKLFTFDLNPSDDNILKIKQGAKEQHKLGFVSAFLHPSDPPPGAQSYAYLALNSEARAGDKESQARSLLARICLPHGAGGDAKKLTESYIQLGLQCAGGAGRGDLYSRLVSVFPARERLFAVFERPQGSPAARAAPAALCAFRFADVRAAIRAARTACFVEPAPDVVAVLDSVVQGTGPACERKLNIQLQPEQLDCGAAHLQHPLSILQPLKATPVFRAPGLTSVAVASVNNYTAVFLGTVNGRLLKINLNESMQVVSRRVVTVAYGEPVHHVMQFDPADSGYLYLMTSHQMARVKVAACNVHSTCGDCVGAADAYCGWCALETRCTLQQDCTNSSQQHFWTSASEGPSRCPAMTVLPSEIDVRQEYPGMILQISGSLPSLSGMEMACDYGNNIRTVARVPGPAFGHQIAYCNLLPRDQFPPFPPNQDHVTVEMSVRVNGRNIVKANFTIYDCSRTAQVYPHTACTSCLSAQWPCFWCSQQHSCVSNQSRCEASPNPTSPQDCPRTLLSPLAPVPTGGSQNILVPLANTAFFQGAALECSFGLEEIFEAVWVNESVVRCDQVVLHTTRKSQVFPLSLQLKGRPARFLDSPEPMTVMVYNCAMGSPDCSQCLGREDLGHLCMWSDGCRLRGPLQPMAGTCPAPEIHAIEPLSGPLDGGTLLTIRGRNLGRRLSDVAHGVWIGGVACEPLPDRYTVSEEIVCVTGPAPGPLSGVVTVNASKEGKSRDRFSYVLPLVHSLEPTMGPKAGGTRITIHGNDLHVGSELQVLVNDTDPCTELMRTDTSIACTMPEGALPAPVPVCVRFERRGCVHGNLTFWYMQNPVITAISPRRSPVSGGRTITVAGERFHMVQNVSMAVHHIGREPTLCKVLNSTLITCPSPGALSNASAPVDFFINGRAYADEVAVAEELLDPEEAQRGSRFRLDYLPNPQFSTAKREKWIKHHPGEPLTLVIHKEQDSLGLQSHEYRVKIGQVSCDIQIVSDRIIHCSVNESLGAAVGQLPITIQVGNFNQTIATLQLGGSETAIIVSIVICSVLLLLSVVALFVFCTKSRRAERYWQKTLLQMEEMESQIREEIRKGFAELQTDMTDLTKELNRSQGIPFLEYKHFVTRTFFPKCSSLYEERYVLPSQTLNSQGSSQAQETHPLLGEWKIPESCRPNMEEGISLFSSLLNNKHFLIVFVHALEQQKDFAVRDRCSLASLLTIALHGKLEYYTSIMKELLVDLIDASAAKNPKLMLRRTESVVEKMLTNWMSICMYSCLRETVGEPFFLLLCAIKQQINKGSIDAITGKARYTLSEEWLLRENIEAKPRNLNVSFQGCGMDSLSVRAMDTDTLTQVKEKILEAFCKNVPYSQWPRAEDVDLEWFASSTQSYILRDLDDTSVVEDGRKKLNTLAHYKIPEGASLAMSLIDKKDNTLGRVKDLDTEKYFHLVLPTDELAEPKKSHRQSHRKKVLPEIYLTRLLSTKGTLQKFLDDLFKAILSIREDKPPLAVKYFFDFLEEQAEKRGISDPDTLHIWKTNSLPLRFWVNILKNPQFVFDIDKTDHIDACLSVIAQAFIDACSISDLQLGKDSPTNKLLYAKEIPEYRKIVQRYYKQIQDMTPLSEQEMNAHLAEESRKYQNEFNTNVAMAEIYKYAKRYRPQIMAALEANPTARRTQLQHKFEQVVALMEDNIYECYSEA

| Target | log2 fold change [1] | log2 fold change [2] | log2 fold change [3] | log2 fold change [4] | log2 fold change [5] |
| --- | --- | --- | --- | --- | --- |
| PHGDH, A0A286YFE1 | 0.061 | -0.111 | -0.095 | – | – |
| PI4K2A (UniProt Q9BTU6) | 0.028 | 0.056 | -0.002 | -0.007 | 0.001 |
| POM121C (UniProt A8CG34) | 0.058 | 0.042 | – | – | -0.02 |
| PRR4 (UniProt Q16378) | – | – | – | -0.076 | -0.269 |
| POLR2F (UniProt U3KPV3) | – | – | -0.113 | – | – |
| PRG4 (UniProt Q92954) | 0.03 | -0.081 | -0.059 | – | -1.18 (active) |
| PI4KB (UniProt Q9UBF8) | 0.022 | -0.006 | -0.005 | -0.019 | 0.002 |
| PDIA4, A0A499FI48 | – | – | 0.083 | – | 0.564 |
| PDPK1 (UniProt O15530) | – | 0 | 0.022 | -0.035 | -0.069 |
| POLA1 (UniProt P09884) | 0.006 | 0.01 | -0.002 | 0.037 | 0.002 |
| PFN1 (UniProt I3L3D5) | 0.007 | 0.065 | – | – | 0.164 |
| PLXND1 (UniProt Q9Y4D7) | -0.039 | 0.082 | 0.029 | – | – |
| PXMP4 (UniProt Q9Y6I8) | -0.096 | -0.022 | -0.191 | -0.026 | 0.041 |
| PPME1 (UniProt Q9Y570) | 0.057 | -0.02 | 0.06 | – | – |
